Assay results from PubChem BioAssay (NCATS).
Results filed as inconclusive are left out. Activity calls are given as the source filed them. The call rests on the fitted dose curve.

Assay: Primary qHTS for Vero E6 cytotoxicity: counterscreen for inhibitors of SARS-S pseudo-typed particle cell entry (AID 1479150)
Settings: cell viability; series mostly up to 57.1 µM; activity change, negative = cytotoxicity: at the top concentration
On the % scale 0 is the no-effect control and ±100 the full control effect; potency means the concentration at half of the fitted maximal effect.

| SMILES | outcome | activity change, negative = cytotoxicity | Potency |
| --- | --- | --- | --- |
| CC(=O)Nc1c(I)c(NC(C)=O)c(I)c(C(=O)O)c1I | inactive | – | – |
| CC[N+](CC)(CC)CCOc1cccc(OCC[N+](CC)(CC)CC)c1OCC[N+](CC)(CC)CC | inactive | – | – |
| Cc1ccsc1/C=C/C1=NCCCN1C | – | -4.4% (inactive) | – |
| Cc1cc(NS(=O)(=O)c2ccc(N)cc2)nc(C)n1 | – | -17.9% (inactive) | – |
| C[C@]12CCC(=O)C=C1CC[C@H]1[C@@H]3CC[C@](O)(C(=O)CO)[C@@]3(C)C[C@H](O)[C@@]12F | – | 1.24% (inactive) | – |
| c1ccc2c(CC3=NCCN3)cccc2c1 | – | -1.28% (inactive) | – |
| CCCCOC(=O)c1ccc(O)cc1 | – | 4.12% (inactive) | – |
| CC(=O)OCC1=C(C(=O)O)N2C(=O)[C@@H](NC(=O)Cc3cccs3)[C@H]2SC1 | inactive | – | – |
| COc1cc(C(=O)NC2CCCNC2)cc(OC)c1OC (stereo not drawn) | – | -6.02% (inactive) | – |
| CC(C)c1ccc2oc3nc(N)c(C(=O)O)cc3c(=O)c2c1 | – | – | 7.94 µM (active) |
| NC(=O)NC(=O)Cc1ccccc1 | inactive | – | – |
| CC(=O)O[C@@H]1CC2C3CCc4cc(OC(=O)c5ccccc5)ccc4C3CCC2(C)[C@H]1OC(C)=O (stereo partly drawn) | – | -0.805% (inactive) | – |
| NC(=O)c1ccccc1O | – | -7.74% (inactive) | – |
| CCCCCCCCCCCCCCCCCC(=O)O | – | 2.33% (inactive) | – |
| Cc1cc(NS(=O)(=O)c2ccc(N)cc2)no1 | – | -2.42% (inactive) | – |
| CCCNC(C)C(=O)Nc1ccccc1C (stereo not drawn) | – | -3.57% (inactive) | – |
| CCOC(=O)NNc1ccc(N(CC)CC(C)O)nn1 (stereo not drawn) | inactive | – | – |
| CN1C(=O)OC(C)(C)C1=O | – | -8.62% (inactive) | – |
| CC1(C)O[C@@H]2C[C@H]3[C@@H]4C[C@H](F)C5=CC(=O)C=C[C@]5(C)[C@@]4(F)[C@@H](O)C[C@]3(C)[C@]2(C(=O)CO)O1 | – | -5.29% (inactive) | – |

| SMILES | outcome | activity change, negative = cytotoxicity | Potency |
| --- | --- | --- | --- |
| O=C1c2ccccc2C(=O)c2c1ccc(O)c2O | – | -5.84% (inactive) | – |
| Cc1ncc(CO)c(CO)c1O | – | 4.26% (inactive) | – |
| Nc1nc(/C(=C/CC(=O)O)C(=O)N[C@@H]2C(=O)N3C(C(=O)O)=CCS[C@H]23)cs1 | inactive | – | – |
| Cc1oc(=O)oc1CN1CCN(c2cc3c(cc2F)c(=O)c(C(=O)O)c2n3C(C)S2)CC1 (stereo not drawn) | inactive | – | – |
| O=c1[nH]c(=O)n([C@H]2C[C@H](O)[C@@H](CO)O2)cc1I | inactive | – | – |
| O=C(O)c1cc(=O)[nH]c(=O)[nH]1 | inactive | – | – |
| N#C[C@H]1C[C@H]2C[C@@H]2N1C(=O)[C@@H](N)C12CC3CC(CC(O)(C3)C1)C2 | – | -11.5% (inactive) | – |
| OCCOCCN1CCN(C2=Nc3ccccc3Sc3ccccc32)CC1 | inactive | – | – |
| NS(=O)(=O)c1cc(C(=O)NN2C[C@H]3[C@H]4CCC(C4)[C@H]3C2)ccc1Cl | inactive | – | – |
| CCOC(=O)[C@H](CCc1ccccc1)N[C@H]1CCCN2CCC[C@@H](C(=O)O)N2C1=O | inactive | – | – |
| O=C(CCOCCOCCOCCOCCC(=O)Nc1c(I)cc(I)c(C(=O)O)c1I)Nc1c(I)cc(I)c(C(=O)O)c1I | – | -17% (inactive) | – |
| C=CCc1ccc(O)c(OC)c1 | – | -1.79% (inactive) | – |
| CC(C)C(=O)c1c(C(C)C)nn2ccccc12 | – | -3.95% (inactive) | – |
| CCCC(O)C(CC)CO (stereo not drawn) | – | 2.98% (inactive) | – |
| CC(C)(O/N=C(\C(=O)N[C@@H]1C(=O)N2C(C(=O)[O-])=C(C[n+]3ccccc3)CS[C@H]12)c1csc(N)n1)C(=O)O | – | 1.03% [at 26.4 µM] (inactive) | – |
| Cn1c(=O)c2[nH]c(Br)nc2n(C)c1=O | inactive | – | – |
| C=CC(N)CCC(=O)O (stereo not drawn) | – | -11.1% [at 26.4 µM] (inactive) | – |
| CCCCCCOc1ccccc1C(N)=O | – | -2.74% (inactive) | – |
| CNC[C@H](O)[C@@H](O)[C@H](O)[C@H](O)CO | inactive | – | – |
